The source of these data is PubChem BioAssay AID1645853 (Buhrlage Lab, Dana-Farber Cancer Institute and Novartis …, 2021).

The campaign covered roughly 47,000 compounds. About 2,000 (4.3%) were called active. For the sample, actives were picked, then their nearest neighbours and some compounds at random. A number with no mark means an inactive call. Cut-off read from the data, not from the text of the source: active = inhibition above about 30%; inactive = the rest.

For this experiment, the target named is Ubiquitin carboxyl-terminal hydrolase 8 (Homo sapiens) (UniProt P40818). Nature of the experiment: inhibitors of human USP8 deubiquitinase (AID 1645853). Conditions: purified USP8, Ub-rhodamine cleavage fluorescence, 30 min; at 20 µM; stronger effect = higher value.
Ubiquitin carboxyl-terminal hydrolase 8 (Homo sapiens), sequence (P40818 whole entry, looked up): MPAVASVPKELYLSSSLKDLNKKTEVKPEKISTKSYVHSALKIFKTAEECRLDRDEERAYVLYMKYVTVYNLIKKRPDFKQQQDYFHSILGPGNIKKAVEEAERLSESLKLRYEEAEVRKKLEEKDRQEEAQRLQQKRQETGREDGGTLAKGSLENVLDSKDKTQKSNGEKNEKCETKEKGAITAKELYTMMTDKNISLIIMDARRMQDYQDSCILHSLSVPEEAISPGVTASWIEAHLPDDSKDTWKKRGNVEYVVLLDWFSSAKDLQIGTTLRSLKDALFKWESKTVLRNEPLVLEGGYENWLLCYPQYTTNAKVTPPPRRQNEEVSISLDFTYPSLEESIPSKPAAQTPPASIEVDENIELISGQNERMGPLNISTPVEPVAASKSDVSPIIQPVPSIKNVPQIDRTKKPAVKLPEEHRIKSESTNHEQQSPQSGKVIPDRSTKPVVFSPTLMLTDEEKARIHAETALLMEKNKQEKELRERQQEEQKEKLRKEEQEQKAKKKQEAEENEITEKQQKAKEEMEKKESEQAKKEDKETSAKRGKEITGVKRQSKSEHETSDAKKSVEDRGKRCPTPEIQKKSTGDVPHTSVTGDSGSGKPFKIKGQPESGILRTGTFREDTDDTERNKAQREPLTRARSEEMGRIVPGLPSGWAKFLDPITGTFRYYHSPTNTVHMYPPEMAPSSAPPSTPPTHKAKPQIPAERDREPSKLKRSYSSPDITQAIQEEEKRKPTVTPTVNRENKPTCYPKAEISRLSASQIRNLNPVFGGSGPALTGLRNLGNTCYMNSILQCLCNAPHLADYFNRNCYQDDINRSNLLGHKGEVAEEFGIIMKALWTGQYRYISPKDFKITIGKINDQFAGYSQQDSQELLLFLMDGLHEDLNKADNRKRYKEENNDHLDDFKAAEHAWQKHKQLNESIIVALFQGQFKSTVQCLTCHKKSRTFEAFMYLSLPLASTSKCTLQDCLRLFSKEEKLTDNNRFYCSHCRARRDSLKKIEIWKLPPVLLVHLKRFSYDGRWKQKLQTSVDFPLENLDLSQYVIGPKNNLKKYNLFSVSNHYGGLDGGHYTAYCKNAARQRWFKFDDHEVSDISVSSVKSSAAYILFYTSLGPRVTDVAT
The term inhibition denotes the relative decrease from the control value, in per cent. As for `COc1cccc(S(=O)(=O)N2CCC(n3cnnc3C3CC3)CC2)c1`, the inhibition was 1.34%.
With `COC(=O)c1cc2sc(Cl)cc2n1Cc1cc(=O)n2ccccc2n1` the figure was -9.48%.
With `CC1=C(C(=O)Nc2ccc(C)cc2C)C(c2cccs2)n2c(nc3ccccc32)N1` (stereo unspecified), the inhibition was 31.4% (active).
In the case of `O=C(Nc1ccccc1F)NC1CCCN(c2cc(-c3ccncc3)[nH]n2)C1` (stereo unspecified) it was -92%.
With `Cc1noc(C2(NC(=O)Cc3ccccc3C)CCCCC2)n1` the figure was -1.15%; with `CCN1CCN(c2ccc(NC(=O)C3CCCCC3)cn2)C1=O`, 1.18%; with `CN(C)c1ccc(S(=O)(=O)NCC(=O)NCC2CCCCC2)cc1[N+](=O)[O-]`, -110%.
In the case of `CN1C(=O)C2(CCN(C(=O)c3ccccc3Cl)C2)c2ccccc21` (stereo unspecified) it was -3.42%; in that of `Cc1nn(CC(=O)c2cc(C)n(-c3ccc4c(c3)OCO4)c2C)c(C)c1[N+](=O)[O-]`, 58.8% (active); in that of `O=C(Nc1ccc2c(c1)OCO2)N1CCCCCC1`, 5.28%.
With `O=C(NC1CCN(Cc2ccccc2)CC1)c1cc2cn(C3CC3)cc2s1`, the inhibition is 31.4% (active).
In the case of `COc1ccccc1CNCc1c(C(=O)O)c(C)n(-c2ccccc2)c1C`, the inhibition is 27.6%.
`Cc1csc(C2(NC(=O)Cc3cc(C)on3)CCCC2)n1`: the inhibition is 74.9% (active).
As to `NC(=O)c1ccc(CN2CCC3(CC2)CC3c2nc(-c3cccc(Cl)c3)no2)cc1` (stereo unspecified), the inhibition is -39.4%.
With `O=C(Cc1ccc(F)cc1)Nc1ccccc1Cc1ccccc1` the figure was 19.3%; with `COc1cccc(CCC(=O)N2CCN(c3cc(C)n4cnnc4n3)CC2)c1`, -8.31%; with `Cc1ccc(CNC(=O)c2nc(-c3cn(-c4ccc(Br)cc4)nc3C)no2)o1`, 13.8%.
With `Cc1ccc(S(=O)(=O)Oc2cccnc2)c(C)c1F` the figure was 10.5%.
In the case of `COc1ccc(NC(=O)c2ccnc(Nc3ccc(OC)cc3)c2)cc1` it was 25.4%; in that of `O=C(CN1CCC(c2nc(-c3ccccc3)no2)CC1)Nc1ccccc1`, 3.46%.
On to `CO\C=C(C(=O)OC)/C(=C\C=C\c1ccccc1)CO`, for which the inhibition was -79.7%.
With `Cc1ccc(-c2noc(-c3cccc(OCC(=O)N(C)C)c3)n2)cc1` the figure was -30%; with `Cn1c(=O)c(N2CCC(C(=O)NCc3ccc(F)cc3)CC2)nc2cccnc21`, 7.77%; with `CC1(C(=O)NC2CCCC2)Cn2c(cc3ccccc32)C(=O)N1c1ccc(F)cc1` (stereo unspecified), 50.7% (active).
In the case of `COc1cc(C(=O)Nc2ccc(-c3nc4cnccc4o3)cc2)cc(OC)c1OC` it was -3.3%; in that of `CN1CCCN(C(=O)c2cc(-c3ccn(C)n3)n3ccccc23)CC1`, -22.2%.
Take `CCCCCCSc1ncnc2c1sc1nc(-c3ccccc3)c3c(c12)CC(C)(C)OC3`: the inhibition is -5.24%.
With `CC1CCc2c(sc3ncnc(OCc4cccc([N+](=O)[O-])c4)c23)C1` (stereo unspecified) the figure was -36.3%; with `O=c1[nH]c(-c2ccccn2)nc2c1CCN(Cc1cnn(-c3ccc(F)cc3)c1)C2`, -247%; with `O=C(CN1CCN(CC(=O)Nc2ccc3c(c2)OCO3)CC1)Nc1ccc(F)cc1`, 38.1% (active).
With `COCCN1C(=O)Cc2c(C)nc(C3(C)CCCN(c4cc(C)ncn4)C3)nc21` (stereo unspecified) the figure was 6.73%; with `N#Cc1ccc(-c2nc(CS(=O)(=O)c3ccc(Cl)cc3)no2)cc1`, -6.87%; with `COc1cccc(CNC(=O)Cn2cnc(S(=O)(=O)N3CCCC3)c2)c1`, 19%.
In the case of `CCOC(=O)c1cc2c(ccn2-c2ccc(F)cc2)n1Cc1ncc(C)c(OC)c1C` it was 3.2%.
Consider `COc1ccc(NC(=O)c2cc(S(=O)(=O)N3CCCCCC3)cn2C)cc1`, for which the inhibition was 0.0121%.
With `O=C(C1CC1)N1CC[C@@H]2Oc3ccccc3S(=O)(=O)N(Cc3ccccc3)[C@H]2CC1` the figure was -86.6%.
Take `O=C(O)c1cc(-c2cccc3ccccc23)n[nH]1`: the inhibition was -80.6%.
Regarding `Cc1ccc(-c2cn3ccn(-c4ccc(C)cc4C)c(=O)c3n2)cc1`, the inhibition is 43% (active).
With `COc1ccc(C(=O)N2CCC(Cc3nc(-c4cnccn4)no3)CC2)cc1` the figure was 6%; with `O=C(NCc1ccc2c(c1)OCO2)C1=CCN(Cc2ccccc2)CC1`, -26.8%.
In the case of `O=C(c1ccc(N2CCCC2)nn1)N1CCN(c2ccccn2)CC1` it was -50.6%; in that of `Cc1cc(=O)n(CC(=O)Nc2ccc3c(c2)OCO3)c2c1c(-c1ccccc1)nn2-c1ccccc1`, 67.9% (active); in that of `Cc1ccc(C(=O)N2C[C@@H]3CCN(c4ncccn4)C[C@@H]3C2)cc1`, -16.6%.
With `Cc1cccc(NC(=O)N2CCCC3(CCCN3C)C2)c1` (stereo unspecified) the figure was -319%.
For `Cc1cccc(-c2nnc3ccc(N4CCC(C(=O)NC(C)Cc5ccco5)CC4)nn23)c1` (stereo unspecified), the inhibition is -6.13%.
In the case of `COc1ccc(N2CC(c3nnc(NC(=O)CCc4ccccc4)s3)CC2=O)cc1` (stereo unspecified) it was 43.3% (active); in that of `Cc1nc(-c2ccc(C)c(S(=O)(=O)NCC(=O)Nc3cccc(Cl)c3)c2)no1`, 7.8%.
In the case of `CSc1ncnc2c1sc1nc(-c3ccccc3)c3c(c12)CC(C)(C)OC3` it was 2.79%; in that of `COCCn1c(=O)[nH]c2cc(C(=O)N3CCC(Cc4ccccc4)CC3)ccc2c1=O`, -0.0121%; in that of `O=C(Cn1c(=O)n(Cc2ccc3c(c2)OCO3)c(=O)c2ccccc21)NCc1ccco1`, 8.11%.
In the case of `CCCN1CCN(c2ccc(C(=O)O)cc2NS(=O)(=O)c2cc(F)ccc2F)CC1` it was 84.9% (active).
For `Cc1ccc(-n2c(C)nnc2SCC(=O)NC2CC2)cc1`, the inhibition is 1.76%.
`CCOc1ccc(NC(=O)Cn2cc(C(=O)c3ccc(Cl)cc3)c(=O)c3cc(OC)ccc32)cc1`: the inhibition was -4.68%.
In the case of `C=C1CCC2[C@](C)(CCC[C@]2(C)C(=O)OC)[C@H]1CCc1ccoc1C[N+](C)(C)Cc1ccccc1` (stereo partly specified) it was 30.8% (active); in that of `CCOc1ccccc1NC(=O)COc1cccc2c1OC(C)(C)C2`, 8.84%; in that of `Cc1cc(NC(=O)COC(=O)c2cccc(C)c2O)ccc1Br`, 0.58%.
